# According to publication PMC7862700, “An all-to-all approach to the identification of sequence-specific readers for epigenetic DNA modifications on cytosine”:
# How the values were obtained:
# Experiment in all cases: DAPPL (digital affinity profiling via proximity ligation, sequencing); 10 mM Tris-HCl pH 7.5, 50 mM NaCl, 1 mM DTT, 4% glycerol, room temperature, 30 min; GST-TFs on glutathione beads, 16-mer random dsDNA library, 0.1% formaldehyde crosslink after washing; high values mean tight binding
# FLI1 = target: T1, FLI1 (Homo sapiens, UniProt Q01543 1-452); conditions: protein: recombinant; tags: N-terminal GST; dsDNA, one strand shown
# T1 sequence: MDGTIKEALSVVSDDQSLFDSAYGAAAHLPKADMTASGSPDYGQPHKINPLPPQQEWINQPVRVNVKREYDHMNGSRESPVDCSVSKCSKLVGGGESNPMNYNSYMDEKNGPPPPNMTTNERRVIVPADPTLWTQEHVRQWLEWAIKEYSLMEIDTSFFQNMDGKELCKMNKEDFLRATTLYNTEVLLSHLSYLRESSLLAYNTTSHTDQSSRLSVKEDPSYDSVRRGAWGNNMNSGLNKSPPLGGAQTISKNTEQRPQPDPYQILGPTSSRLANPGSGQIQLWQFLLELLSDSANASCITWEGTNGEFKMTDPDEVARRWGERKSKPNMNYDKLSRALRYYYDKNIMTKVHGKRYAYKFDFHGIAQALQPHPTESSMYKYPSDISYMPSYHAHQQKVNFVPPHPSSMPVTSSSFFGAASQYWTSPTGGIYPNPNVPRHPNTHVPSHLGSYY
# How it was run: (§1)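 A tag-only sample was pooled with DNA-barcoded human transcription factors that had been expressed in yeast as GST fusions and captured on glutathione beads. The pools were incubated for 30 min at room temperature with 200 nmole of a random double-stranded 16-mer DNA library in Tris/NaCl/DTT/glycerol buffer, then washed, crosslinked with 0.1% formaldehyde, proximity-ligated (BsaI/T4 ligase, 1 h, 37 °C), PCR-amplified and sequenced on an Illumina NextSeq500. Binding signal is each hexamer's read frequency for a factor divided by its frequency for the tag-only sample.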
# ELK1 = target: T2, ELK1 (Homo sapiens, UniProt P19419 1-428); conditions: protein: recombinant; tags: N-terminal GST; dsDNA, one strand shown
# T2 sequence: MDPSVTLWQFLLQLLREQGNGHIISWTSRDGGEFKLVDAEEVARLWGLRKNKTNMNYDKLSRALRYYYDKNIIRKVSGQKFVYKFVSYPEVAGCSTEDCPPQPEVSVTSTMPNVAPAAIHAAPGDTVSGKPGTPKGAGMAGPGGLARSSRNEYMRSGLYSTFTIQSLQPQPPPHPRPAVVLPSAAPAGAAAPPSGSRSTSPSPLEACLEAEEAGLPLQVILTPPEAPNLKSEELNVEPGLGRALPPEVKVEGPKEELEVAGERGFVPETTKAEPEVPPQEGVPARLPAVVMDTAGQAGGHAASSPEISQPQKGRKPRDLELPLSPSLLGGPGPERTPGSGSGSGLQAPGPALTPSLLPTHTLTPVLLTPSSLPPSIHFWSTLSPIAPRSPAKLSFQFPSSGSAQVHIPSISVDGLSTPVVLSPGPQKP
# How it was run: as §1
# GABPA = target: T3, GABPA (Homo sapiens, UniProt Q06546 1-454); conditions: protein: recombinant; tags: N-terminal GST; dsDNA, one strand shown
# T3 sequence: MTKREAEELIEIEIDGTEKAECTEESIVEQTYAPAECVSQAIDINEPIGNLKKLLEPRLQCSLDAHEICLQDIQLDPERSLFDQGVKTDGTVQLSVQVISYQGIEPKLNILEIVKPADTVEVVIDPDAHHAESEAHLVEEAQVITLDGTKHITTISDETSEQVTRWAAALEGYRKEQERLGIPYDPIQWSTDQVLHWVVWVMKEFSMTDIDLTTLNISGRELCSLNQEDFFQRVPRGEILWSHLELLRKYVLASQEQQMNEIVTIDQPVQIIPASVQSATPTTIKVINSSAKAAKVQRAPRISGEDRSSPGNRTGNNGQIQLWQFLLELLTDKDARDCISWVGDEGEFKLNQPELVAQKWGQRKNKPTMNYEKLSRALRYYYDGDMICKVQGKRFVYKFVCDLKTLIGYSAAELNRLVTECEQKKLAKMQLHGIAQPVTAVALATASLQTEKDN
# How it was run: as §1
# ERG = target: T4, ERG (Homo sapiens, UniProt P11308 1-479); conditions: protein: recombinant; tags: N-terminal GST; dsDNA, one strand shown
# T4 sequence: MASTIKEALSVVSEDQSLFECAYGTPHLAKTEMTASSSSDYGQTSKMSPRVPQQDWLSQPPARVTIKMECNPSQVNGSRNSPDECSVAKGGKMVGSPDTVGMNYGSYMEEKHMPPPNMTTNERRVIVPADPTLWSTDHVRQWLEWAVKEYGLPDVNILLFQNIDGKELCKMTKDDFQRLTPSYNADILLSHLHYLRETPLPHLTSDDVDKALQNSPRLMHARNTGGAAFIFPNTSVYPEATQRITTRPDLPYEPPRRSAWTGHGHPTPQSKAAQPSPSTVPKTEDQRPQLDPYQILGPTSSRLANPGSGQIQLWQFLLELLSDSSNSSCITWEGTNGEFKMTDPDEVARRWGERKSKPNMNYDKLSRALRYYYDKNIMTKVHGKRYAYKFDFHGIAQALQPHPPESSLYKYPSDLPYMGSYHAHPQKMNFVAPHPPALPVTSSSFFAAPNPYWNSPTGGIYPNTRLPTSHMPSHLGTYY
# How it was run: as §1
# ELF1 = ELF1 (Homo sapiens, UniProt P32519 1-619); conditions: protein: recombinant; tags: N-terminal GST; dsDNA, one strand shown
# How it was run: as §1
# EHF = target: T5, EHF (Homo sapiens, UniProt Q9NZC4 1-300); conditions: protein: recombinant; tags: N-terminal GST; dsDNA, one strand shown
# T5 sequence: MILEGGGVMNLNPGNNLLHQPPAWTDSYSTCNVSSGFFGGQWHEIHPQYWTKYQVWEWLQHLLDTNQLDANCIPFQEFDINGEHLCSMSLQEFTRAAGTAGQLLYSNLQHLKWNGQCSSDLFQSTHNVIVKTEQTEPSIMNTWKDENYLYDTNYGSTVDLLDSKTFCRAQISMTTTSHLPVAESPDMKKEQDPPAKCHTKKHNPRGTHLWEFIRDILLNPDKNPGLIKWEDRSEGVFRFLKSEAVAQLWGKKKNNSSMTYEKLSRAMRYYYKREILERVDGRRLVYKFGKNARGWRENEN
# How it was run: as §1
# SPI1 = SPI1 (Homo sapiens, UniProt P17947 1-270); conditions: protein: recombinant; tags: N-terminal GST; dsDNA, one strand shown
# How it was run: as §1
# SPIB = SPIB (Homo sapiens, UniProt Q01892 1-262); conditions: protein: recombinant; tags: N-terminal GST; dsDNA, one strand shown
# How it was run: as §1
# ELK3 = target: T6, ELK3 (Homo sapiens, UniProt P41970 1-407); conditions: protein: recombinant; tags: N-terminal GST; dsDNA, one strand shown
# T6 sequence: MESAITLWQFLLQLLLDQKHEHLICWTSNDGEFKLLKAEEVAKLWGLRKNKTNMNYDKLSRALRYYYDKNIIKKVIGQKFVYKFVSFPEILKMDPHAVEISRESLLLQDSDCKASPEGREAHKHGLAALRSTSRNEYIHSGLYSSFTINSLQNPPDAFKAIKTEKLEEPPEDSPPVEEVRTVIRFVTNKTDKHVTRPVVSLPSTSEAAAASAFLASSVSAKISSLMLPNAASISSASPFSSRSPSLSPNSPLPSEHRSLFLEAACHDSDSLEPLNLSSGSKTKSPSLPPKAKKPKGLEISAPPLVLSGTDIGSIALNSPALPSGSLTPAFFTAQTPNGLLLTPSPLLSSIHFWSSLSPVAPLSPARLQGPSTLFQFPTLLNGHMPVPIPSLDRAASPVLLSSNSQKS
# How it was run: as §1
# FEV = target: T7, FEV (Homo sapiens, UniProt Q99581 1-238); conditions: protein: recombinant; tags: N-terminal GST; dsDNA, one strand shown
# T7 sequence: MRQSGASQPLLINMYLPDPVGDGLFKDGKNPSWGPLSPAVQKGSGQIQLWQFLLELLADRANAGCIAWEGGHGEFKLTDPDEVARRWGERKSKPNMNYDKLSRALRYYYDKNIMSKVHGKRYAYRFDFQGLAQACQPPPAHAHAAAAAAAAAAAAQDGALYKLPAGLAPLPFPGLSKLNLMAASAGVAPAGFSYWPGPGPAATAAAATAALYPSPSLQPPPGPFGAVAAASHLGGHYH
# How it was run: as §1
# ETV5 = ETV5 (Homo sapiens, UniProt P41161 1-510); conditions: protein: recombinant; tags: N-terminal GST; dsDNA, one strand shown
# How it was run: as §1
# HSF1 = HSF1 (Homo sapiens, UniProt Q00613 1-529); conditions: protein: recombinant; tags: N-terminal GST; chain copies: 3; dsDNA, one strand shown
# How it was run: as §1
# SPIC = target: T8, SPIC (Homo sapiens, UniProt Q8N5J4 1-248); conditions: protein: recombinant; tags: N-terminal GST; dsDNA, one strand shown
# T8 sequence: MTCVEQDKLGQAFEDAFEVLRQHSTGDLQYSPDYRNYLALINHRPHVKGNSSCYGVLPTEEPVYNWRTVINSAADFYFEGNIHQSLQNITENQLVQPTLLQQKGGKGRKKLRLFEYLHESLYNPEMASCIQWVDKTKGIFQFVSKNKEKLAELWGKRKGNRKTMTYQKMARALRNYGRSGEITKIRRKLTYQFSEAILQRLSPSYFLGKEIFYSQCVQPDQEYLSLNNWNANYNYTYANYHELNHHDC
# How it was run: as §1
# ELK4 = target: T9, ELK4 (Homo sapiens, UniProt P28324-2 1-405); conditions: protein: recombinant; tags: N-terminal GST; dsDNA, one strand shown
# T9 sequence: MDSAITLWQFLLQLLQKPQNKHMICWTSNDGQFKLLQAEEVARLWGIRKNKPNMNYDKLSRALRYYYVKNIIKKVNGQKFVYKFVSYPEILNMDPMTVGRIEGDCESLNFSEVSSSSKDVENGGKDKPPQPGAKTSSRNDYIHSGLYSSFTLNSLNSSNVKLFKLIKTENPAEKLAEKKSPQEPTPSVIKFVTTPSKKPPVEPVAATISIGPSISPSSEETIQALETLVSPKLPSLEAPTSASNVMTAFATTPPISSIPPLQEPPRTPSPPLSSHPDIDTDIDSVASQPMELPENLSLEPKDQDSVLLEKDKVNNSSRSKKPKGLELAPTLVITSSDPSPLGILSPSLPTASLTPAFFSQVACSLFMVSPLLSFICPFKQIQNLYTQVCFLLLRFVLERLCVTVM
# How it was run: as §1
# ETV2 = target: T10, ETV2 (Homo sapiens, UniProt O00321 1-342); conditions: protein: recombinant; tags: N-terminal GST; dsDNA, one strand shown
# T10 sequence: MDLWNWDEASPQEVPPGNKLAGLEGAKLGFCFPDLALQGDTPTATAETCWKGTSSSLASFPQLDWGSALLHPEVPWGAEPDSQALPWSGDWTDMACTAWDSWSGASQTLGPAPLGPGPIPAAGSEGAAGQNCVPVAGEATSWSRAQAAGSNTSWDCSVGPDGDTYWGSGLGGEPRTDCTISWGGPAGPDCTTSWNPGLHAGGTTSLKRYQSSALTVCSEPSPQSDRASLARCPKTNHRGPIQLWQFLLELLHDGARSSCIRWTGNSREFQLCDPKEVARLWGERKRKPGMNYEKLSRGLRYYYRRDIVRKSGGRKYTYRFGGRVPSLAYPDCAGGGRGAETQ
# How it was run: as §1
# ELF3 = target: T11, ELF3 (Homo sapiens, UniProt P78545 1-371); conditions: protein: recombinant; tags: N-terminal GST; dsDNA, one strand shown
# T11 sequence: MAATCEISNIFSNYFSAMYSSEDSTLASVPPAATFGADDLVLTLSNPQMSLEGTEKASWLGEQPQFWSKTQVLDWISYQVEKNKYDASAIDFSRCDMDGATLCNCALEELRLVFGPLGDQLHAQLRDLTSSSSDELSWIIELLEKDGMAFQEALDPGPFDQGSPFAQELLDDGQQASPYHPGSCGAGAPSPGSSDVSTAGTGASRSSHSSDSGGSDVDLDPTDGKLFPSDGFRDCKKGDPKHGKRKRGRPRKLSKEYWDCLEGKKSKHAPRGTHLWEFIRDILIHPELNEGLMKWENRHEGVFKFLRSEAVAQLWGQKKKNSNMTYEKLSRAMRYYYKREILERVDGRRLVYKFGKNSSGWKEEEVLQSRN
# How it was run: as §1
# CRX = CRX (Homo sapiens, UniProt O43186 1-299); conditions: protein: recombinant; tags: N-terminal GST; dsDNA, one strand shown
# How it was run: as §1
# ETV1 = ETV1 (Homo sapiens, UniProt P50549 1-477); conditions: protein: recombinant; tags: N-terminal GST; dsDNA, one strand shown
# How it was run: as §1
# Sequence of ETV5 (P41161 whole entry): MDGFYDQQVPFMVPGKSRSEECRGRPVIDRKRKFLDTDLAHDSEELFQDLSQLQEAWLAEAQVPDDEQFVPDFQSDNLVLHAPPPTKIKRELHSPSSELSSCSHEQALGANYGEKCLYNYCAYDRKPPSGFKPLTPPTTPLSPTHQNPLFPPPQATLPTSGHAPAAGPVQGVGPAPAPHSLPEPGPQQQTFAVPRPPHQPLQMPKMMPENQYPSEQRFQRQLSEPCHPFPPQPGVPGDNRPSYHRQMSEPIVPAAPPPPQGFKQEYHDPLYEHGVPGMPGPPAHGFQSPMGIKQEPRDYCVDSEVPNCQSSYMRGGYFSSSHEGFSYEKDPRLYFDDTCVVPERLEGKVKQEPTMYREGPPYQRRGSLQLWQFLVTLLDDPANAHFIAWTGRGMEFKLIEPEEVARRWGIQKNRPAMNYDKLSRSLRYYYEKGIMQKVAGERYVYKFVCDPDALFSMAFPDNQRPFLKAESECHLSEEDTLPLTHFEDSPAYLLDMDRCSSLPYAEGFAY
# Sequence of SPIB (Q01892 whole entry): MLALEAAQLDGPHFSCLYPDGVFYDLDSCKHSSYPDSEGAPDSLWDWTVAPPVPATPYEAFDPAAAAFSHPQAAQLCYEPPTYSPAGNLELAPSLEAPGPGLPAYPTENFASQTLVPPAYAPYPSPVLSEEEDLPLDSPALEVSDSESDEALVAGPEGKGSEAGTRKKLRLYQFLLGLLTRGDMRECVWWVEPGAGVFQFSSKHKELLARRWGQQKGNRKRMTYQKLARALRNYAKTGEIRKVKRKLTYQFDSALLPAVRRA
# Sequence of ETV1 (P50549 whole entry): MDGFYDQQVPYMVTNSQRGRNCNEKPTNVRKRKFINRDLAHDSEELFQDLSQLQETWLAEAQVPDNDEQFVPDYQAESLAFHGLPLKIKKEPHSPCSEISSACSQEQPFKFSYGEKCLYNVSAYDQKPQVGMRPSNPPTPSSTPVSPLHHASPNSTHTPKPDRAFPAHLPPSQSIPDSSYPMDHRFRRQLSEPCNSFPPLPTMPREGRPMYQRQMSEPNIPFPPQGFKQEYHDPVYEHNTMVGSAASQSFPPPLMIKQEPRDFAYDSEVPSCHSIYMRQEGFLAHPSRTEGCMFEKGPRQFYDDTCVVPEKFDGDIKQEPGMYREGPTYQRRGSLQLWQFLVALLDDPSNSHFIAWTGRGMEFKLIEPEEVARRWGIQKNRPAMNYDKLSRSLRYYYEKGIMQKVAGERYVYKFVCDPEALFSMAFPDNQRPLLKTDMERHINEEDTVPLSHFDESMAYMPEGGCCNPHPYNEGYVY
# Sequence of CRX (O43186 whole entry): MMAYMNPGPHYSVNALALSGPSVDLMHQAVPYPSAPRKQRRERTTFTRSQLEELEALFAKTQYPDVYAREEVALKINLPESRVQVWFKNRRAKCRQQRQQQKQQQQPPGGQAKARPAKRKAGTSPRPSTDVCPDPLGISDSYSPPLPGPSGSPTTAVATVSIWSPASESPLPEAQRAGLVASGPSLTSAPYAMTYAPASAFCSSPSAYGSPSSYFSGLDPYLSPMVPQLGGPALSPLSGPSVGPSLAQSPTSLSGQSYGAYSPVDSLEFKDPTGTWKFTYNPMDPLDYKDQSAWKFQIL
# Sequence of HSF1 (Q00613 whole entry): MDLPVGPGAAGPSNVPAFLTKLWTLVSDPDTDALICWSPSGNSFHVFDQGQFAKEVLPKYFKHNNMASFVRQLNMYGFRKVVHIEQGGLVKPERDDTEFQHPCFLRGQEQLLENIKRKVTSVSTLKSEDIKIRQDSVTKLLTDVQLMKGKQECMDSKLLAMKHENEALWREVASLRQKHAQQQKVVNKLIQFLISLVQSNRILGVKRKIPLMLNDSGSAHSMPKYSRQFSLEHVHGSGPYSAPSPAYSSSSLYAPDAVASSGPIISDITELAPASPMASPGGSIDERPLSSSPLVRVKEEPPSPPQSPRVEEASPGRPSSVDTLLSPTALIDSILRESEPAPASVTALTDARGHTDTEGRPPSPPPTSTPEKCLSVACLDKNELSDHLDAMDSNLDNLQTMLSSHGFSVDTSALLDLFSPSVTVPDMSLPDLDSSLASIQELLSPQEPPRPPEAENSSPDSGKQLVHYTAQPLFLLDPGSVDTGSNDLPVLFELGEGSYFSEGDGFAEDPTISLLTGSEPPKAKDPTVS
# Sequence of ELF1 (P32519 whole entry): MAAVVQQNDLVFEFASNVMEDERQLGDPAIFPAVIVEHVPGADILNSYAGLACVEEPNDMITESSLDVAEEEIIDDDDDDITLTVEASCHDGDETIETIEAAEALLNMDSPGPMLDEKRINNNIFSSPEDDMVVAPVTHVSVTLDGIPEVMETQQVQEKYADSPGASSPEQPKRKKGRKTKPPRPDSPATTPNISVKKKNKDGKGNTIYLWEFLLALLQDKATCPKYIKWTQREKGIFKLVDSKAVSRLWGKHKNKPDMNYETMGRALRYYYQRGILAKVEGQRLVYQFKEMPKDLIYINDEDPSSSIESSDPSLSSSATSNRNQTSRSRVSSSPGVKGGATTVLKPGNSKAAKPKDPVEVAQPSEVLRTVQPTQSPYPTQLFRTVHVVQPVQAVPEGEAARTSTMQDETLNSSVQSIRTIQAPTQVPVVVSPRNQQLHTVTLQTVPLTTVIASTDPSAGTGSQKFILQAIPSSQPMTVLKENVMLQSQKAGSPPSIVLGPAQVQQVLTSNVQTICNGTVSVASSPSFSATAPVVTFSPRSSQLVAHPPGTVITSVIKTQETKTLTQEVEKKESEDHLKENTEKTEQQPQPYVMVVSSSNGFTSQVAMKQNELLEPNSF
sequence,measurement,setting,value
TCAAAT,binding signal,FLI1,"1.04 fold enrichment (6-mer frequency, TF over GST control)"
same,binding signal,ELK1,"1.05 fold enrichment (6-mer frequency, TF over GST control)"
same,binding signal,GABPA,"1.14 fold enrichment (6-mer frequency, TF over GST control)"
same,binding signal,ERG,"1.06 fold enrichment (6-mer frequency, TF over GST control)"
same,binding signal,ELF1,"1.15 fold enrichment (6-mer frequency, TF over GST control)"
same,binding signal,EHF,"1.07 fold enrichment (6-mer frequency, TF over GST control)"
same,binding signal,SPI1,"1.11 fold enrichment (6-mer frequency, TF over GST control)"
same,binding signal,SPIB,"1.05 fold enrichment (6-mer frequency, TF over GST control)"
same,binding signal,ELK3,"1.03 fold enrichment (6-mer frequency, TF over GST control)"
same,binding signal,FEV,"1.1 fold enrichment (6-mer frequency, TF over GST control)"
same,binding signal,ETV5,"1.09 fold enrichment (6-mer frequency, TF over GST control)"
same,binding signal,HSF1,"1.15 fold enrichment (6-mer frequency, TF over GST control)"
same,binding signal,SPIC,"1.12 fold enrichment (6-mer frequency, TF over GST control)"
same,binding signal,ELK4,"1.04 fold enrichment (6-mer frequency, TF over GST control)"
same,binding signal,ETV2,"1.1 fold enrichment (6-mer frequency, TF over GST control)"
same,binding signal,ELF3,"1.15 fold enrichment (6-mer frequency, TF over GST control)"
same,binding signal,CRX,"1.32 fold enrichment (6-mer frequency, TF over GST control)"
same,binding signal,ETV1,"1.13 fold enrichment (6-mer frequency, TF over GST control)"
